Records with an inconclusive call do not appear. Calls of active or inactive are those of the source. Calls come from the whole dose curve; as a rule, active = well fitted cell-killing curve with a large enough effect; inconclusive = small, poorly fitted or top-dose-only effect, or effect the other way; inactive = flat fitted curve, though single readings scatter.
Tested on: CASKI
Test: Primary qHTS to identify gynecologic anti-cancer compounds using libraries of approved drugs and bioactive compounds (AID 1345084); note: nearly all actives have a fitted effect of over 55% in size
Settings: Gynecologic cancer cell panel viability, ATPlite luminescence, 48 h; series mostly up to 57.5 µM; activity change, negative = cytotoxicity: at the top concentration
Summary of the method: (§1)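 ATP-based viability (ATPlite), 1,000 cells/well, 16 h pre-incubation, 48 h compound at 37 C, 5% CO2, 15 min RT before read.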
% is set by controls: 0 for no effect and ±100 for the full control effect; potency is the fitted concentration of half-maximal effect.

Compound	activity change, negative = cytotoxicity	Potency
O=C(Nc1ccc2[nH]c(=O)oc2c1)C(=O)N1CCC(Cc2ccc(F)cc2)CC1	9.59% (inactive)	
Cc1ccc(F)cc1S(=O)(=O)N[C@@H]1CCN(Cc2ccc(OC(C)C)cc2)C1	5.95% (inactive)	
C#CCNCc1cc2cc(OCc3ccccc3)ccc2[nH]1	-6.99% (inactive)	
C[C@@H](c1ccc2nccn2c1)n1nnc2ncc(-c3cnn(C)c3)nc21	-5.07% (inactive)	
C=C1C(=O)OC2CC(C)=C(C(C)CCCOC(C)=O)C(OC(=O)CC(C)CC)C12 (configuration not stated)	-21.9% [at 25.3 µM] (inactive)	
C=CC(=O)Nc1cc(-n2c(=O)ccc3cnc4ccc(-c5ccc(NS(C)(=O)=O)cc5)cc4c32)ccc1C	-28.7% (inactive)	
O=C(Nc1ccc(-n2nc(C(F)(F)F)cc2C(F)(F)F)cc1)c1ccncc1F	19.3% (inactive)	
O=C(N[C@@H]1CCCc2c1cnn2-c1ccc(F)cc1F)c1ccccn1	-4.91% (inactive)	
C=CC(=O)N1CCC(Oc2cc3c(Nc4ccc(Cl)c(Cl)c4F)ncnc3cc2OC)CC1		22.4 µM (active)
CC(=O)OC1CCC2(C)C(CCC3(C)C2CC=C2C4C(C)C(C)CCC4(C)CCC23C)C1(C)C(=O)O (configuration not stated)	-17% [at 25.3 µM] (inactive)	
CCOC(=O)N1CCC(CN(Cc2ccc(Cl)cc2)Cc2ccc([N+](=O)[O-])s2)C1 (configuration not stated)	-21.2% (inactive)	
Cc1cc(-c2cc(OC(=O)c3ccccc3)ccc2Cl)cc2nnc(Nc3ccc(OCCN4CCCC4)cc3)nc12	10.5% [at 25.3 µM] (inactive)	
CC12CCC(OC3OC(CO)C(O)C(O)C3OC3OC(CO)C(O)C(O)C3O)CC1CCC1C2CCC2(C)/C(=C3/COC(=O)C3)CCC12O (configuration not stated)	8.21% [at 25.3 µM] (inactive)	

Tested on: Es-2
Test: as above
Settings: Gynecologic cancer cell panel viability, ATPlite luminescence, 48 h; series mostly up to 57.5 µM; activity change, negative = cytotoxicity: at the top concentration
Summary of the method: as §1

Compound	activity change, negative = cytotoxicity
O=C(Nc1ccc2[nH]c(=O)oc2c1)C(=O)N1CCC(Cc2ccc(F)cc2)CC1	4.31% (inactive)
Cc1ccc(F)cc1S(=O)(=O)N[C@@H]1CCN(Cc2ccc(OC(C)C)cc2)C1	3% (inactive)
C#CCNCc1cc2cc(OCc3ccccc3)ccc2[nH]1	-3.42% (inactive)
C[C@@H](c1ccc2nccn2c1)n1nnc2ncc(-c3cnn(C)c3)nc21	-6.57% (inactive)
CN(C)CCC(CSc1ccccc1)Nc1ccc(S(=O)(=O)NC(=O)c2ccc(N3CCN(Cc4ccccc4-c4ccc(Cl)cc4)CC3)cc2)cc1[N+](=O)[O-] (configuration not stated)	17.3% (inactive)
C=CC(=O)Nc1cc(-n2c(=O)ccc3cnc4ccc(-c5ccc(NS(C)(=O)=O)cc5)cc4c32)ccc1C	9.45% (inactive)
O=C(Nc1ccc(-n2nc(C(F)(F)F)cc2C(F)(F)F)cc1)c1ccncc1F	-5.1% (inactive)
O=C(N[C@@H]1CCCc2c1cnn2-c1ccc(F)cc1F)c1ccccn1	-0.504% (inactive)
CS/C=C/C(=O)O[C@@H]1CCC2=CC(=O)C(=C(C)C)C[C@]2(C)[C@H]1C	6.24% [at 38.5 µM] (inactive)
C=CC(=O)N1CCC(Oc2cc3c(Nc4ccc(Cl)c(Cl)c4F)ncnc3cc2OC)CC1	2.87% (inactive)
CC(=O)OC1CCC2(C)C(CCC3(C)C2CC=C2C4C(C)C(C)CCC4(C)CCC23C)C1(C)C(=O)O (configuration not stated)	-17.1% [at 25.3 µM] (inactive)
CCOC(=O)N1CCC(CN(Cc2ccc(Cl)cc2)Cc2ccc([N+](=O)[O-])s2)C1 (configuration not stated)	-8.67% (inactive)
Cc1cc(-c2cc(OC(=O)c3ccccc3)ccc2Cl)cc2nnc(Nc3ccc(OCCN4CCCC4)cc3)nc12	3.33% [at 25.3 µM] (inactive)
CC12CCC(OC3OC(CO)C(O)C(O)C3OC3OC(CO)C(O)C(O)C3O)CC1CCC1C2CCC2(C)/C(=C3/COC(=O)C3)CCC12O (configuration not stated)	-15.6% [at 25.3 µM] (inactive)

From PubChem BioAssay (NCATS)
